This is part of a sample that, as a whole, favours compounds with a hit. Of some 79,000 tested, about 15% had one in any assay. Unmarked numbers belong to inactive results. Active and inactive are the calls of the source. Rule as the data show it: active = growth inhibition above about 70%; inactive = the rest.
assay: NCI Yeast Anticancer Drug Screen. Data for the bub3 strain (AID 167); conditions: S. cerevisiae bub3 mutant strain, at 50.0 µM, stronger effect = higher value
Method in brief: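 Mutant yeast screening strain plus compound; vehicle-treated cultures serve as the 0% inhibition reference.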

Structure (SMILES) | growth inhibition
CCOC(=O)c1cnc(SC)nc1Nc1cccc(C)c1 | 9.1%
CCC[CH2][Sn]([CH2]CCC)([O]C(=O)c1nccnc1N)[O]C(=O)c1nccnc1N | 90.3% (active)
Cc1ccc(Nc2nnc(Nc3ccc(C)cn3)c3ccccc23)nc1 | 4.1%
O=S(=O)(O)c1cc2c3ccccc3ccc2c2ccccc12 | -1.35%
Cc1ccc2c3nc4ccccc4c-3csc2c1 | 99.2% (active)
N#C/C(=C/c1cccc2ccccc12)C(N)=O | 28.6%
CC(O)C1CC1 (stereo not given) | -2.2%
O=C(C[N+]12CN3CN(CN(C3)C1)C2)c1ccc(-c2ccccc2)cc1 | 39.2%
O=C(CCCl)NNC1=NCCCN1 | -4.35%
CC(C)=NNS(=O)(=O)c1ccc(C)cc1 | -14.2%
CCOC(=O)COC(=O)CCc1ccccc1 | -12.9%
C=C(C)[C@@H]1CC=C(CO)CC1 | 28.3%
O=C(Cn1cc(I)c(C(=O)NCC(O)CO)n1)NCC(O)CO (stereo not given) | -5.9%
Cc1cccc(NC(=O)C(Cl)Cl)n1 | -1.95%
O=C(NCCCn1ccnc1[N+](=O)[O-])C(=O)NCCCn1ccnc1[N+](=O)[O-] | -32%
O=C(Cl)c1cc(Cl)cc(Cl)c1Br | 15.9%
COC(=O)NC(=O)CCC(=O)O | 7%
O=C(O)c1ccccn1 | -3.85%
NC(=O)c1ccc(NCC2=CC(=O)C=CC2=O)cc1 | -17.9%
CN(C)c1nc2[nH]ncc2c(=O)[nH]1 | 0.5%
